Shown are actives, neighbours in structure and some others; about 2.4% of the full set was active somewhere.
D2 PAM-1 – potentiates the human D2 dopamine receptor allosterically; P14416; DiscoveRx D2 beta-arrestin cells, luminescence, 90 min; 100% = 57 uM dopamine signal; potentiation, % (no concentration beside the values); AID 624464; actives 0.23% (n = 360,000); in the data active = potentiation above about 50%; inconclusive = mostly about 30% to 49%
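D2 cells co-treated with compound plus 50 nM dopamine (EC20) for 90 min at 37 deg C to detect potentiation. Beta-arrestin recruitment was read as enzyme-fragment luminescence after 1 h at ambient temperature. Full response was set by 57 uM dopamine.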
D2 antag – antagonists of human D2 dopamine receptor | P14416 | HEK293 TREx D2 cells, calcium flux, dopamine EC80 | inhibition, % at 10 µM | actives 2% (n = 340,000) | AID 485344; in the data active = inhibition above about 30%; inactive = below that, where a call was filed; note: 0% is about no effect
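In this primary screen, negative modulation is detected by tracking calcium flux after an EC80 dopamine challenge in inducible HEK293 T-REx D2 cells preexposed to test compound for 180 s.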
D2 PAM-2 – positive allosteric modulators of human D2 dopamine receptor; HEK293 T-REx D2, calcium flux, EC20 dopamine potentiation; potentiation, % at 10 µM; actives 0.34% (n = 340,000);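 active = potentiation over 3 SD above the plate norm, cut at about 30% in these data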; note: 0% is about no effect
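Potentiation of an EC20 dopamine calcium response is measured in a force-coupled, tetracycline-inducible Hek293 Trex D2 line. Compound-only kinetic reads over 180 s flag agonists before dopamine addition.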
D2 ag-1 – agonists of human D2 dopamine receptor; P14416; HEK293 T-REx D2 cells, calcium flux agonist mode; activation, % at 2 µM; actives 0.53% (n = 340,000);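 active = activation over 3 SD above normal in the single-dose calcium agonist read, cut at about 30% in these data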; note: 0% is about no effect
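Agonism scored from kinetic calcium signal (1 read/sec, 180 s) following compound pin transfer, after a 10 s baseline. Cells: HEK293 Trex line expressing inducible D2 receptor coupled to calcium, dye-loaded after overnight culture at 30 C.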
D2 ag-2 – human D2 receptor agonism in beta-arrestin assay; P14416; DiscoveRx PathHunter D2 beta-arrestin, luminescence, 90 min; 100% = 57 uM dopamine signal; activation, % (test concentration not listed); actives 0.084% (n = 360,000); AID 624465; in the data active = activation above about 40%; inconclusive = between about 15% and that limit
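DiscoveRx PathHunter D2 beta-arrestin cells (2,100/well) attached overnight, then compound-stimulated 90 min at 37 C in HBSS/10 mM HEPES/0.1% Tween-20 buffer; beta-galactosidase complementation read by luminescence after 1 h at ambient temperature. Dopamine 57 uM final (EC100) as control.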
D3 arrestin ag – activates human D3 dopamine receptor beta-arrestin recruitment; shares compounds with D2 ag-1; DiscoveRx D3 beta-arrestin cells, luminescence, 90 min; Potency, µM (series often up to 76.9 µM), for the others: at the top dose activation, most hits filed as activators; actives 4% (n = 2,300); AID 720506;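 note: potency is the fitted concentration of half-maximal effect; 100% = dopamine control response; nearly all actives have a fitted effect of over 70% in size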
Target sequence (P35462 whole entry, looked up): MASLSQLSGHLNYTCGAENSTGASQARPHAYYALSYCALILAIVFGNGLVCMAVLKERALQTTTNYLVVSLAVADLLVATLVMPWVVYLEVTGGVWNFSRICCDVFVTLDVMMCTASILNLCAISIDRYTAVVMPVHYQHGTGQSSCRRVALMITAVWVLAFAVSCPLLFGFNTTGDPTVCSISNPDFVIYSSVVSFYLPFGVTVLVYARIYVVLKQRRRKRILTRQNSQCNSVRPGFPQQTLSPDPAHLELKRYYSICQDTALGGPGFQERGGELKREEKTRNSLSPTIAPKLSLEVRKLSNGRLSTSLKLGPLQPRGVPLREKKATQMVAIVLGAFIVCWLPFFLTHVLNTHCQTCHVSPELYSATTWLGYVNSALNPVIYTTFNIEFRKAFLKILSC
D2 ag-3 – D2 receptor agonism, beta-arrestin counterscreen | Potency, µM (highest dose often 76.9 µM), for inactives: at the highest dose activation, actives largely listed as activators | actives 5.9% (n = 2,300) | shares compounds with D2 ag-1 | DiscoveRx PathHunter D2 beta-arrestin, luminescence, 90 min; response scale: percent relative to full dopamine signal | AID 720507; note: potency is the fitted concentration of half-maximal effect; % of control where 0% means no effect; nearly all actives have a fitted effect of over 70% in size
* = called active by the depositor; ? = inconclusive; · = not tested or not shown; ! = not confirmed by another sample. Unless noted, calls come from the whole dose curve; as a rule, active = well fitted activation curve with a large enough effect; inconclusive = small, poorly fitted or top-dose-only effect; inactive = flat fitted curve, though single readings scatter.

SMILES	D2 PAM-1	D2 antag	D2 PAM-2	D2 ag-1	D2 ag-2	D3 arrestin ag	D2 ag-3
Cc1ccc(S(=O)(=O)NCCC(=O)NCCCSc2ccccc2)cc1	-4	-12	8	-2	-3	1%	5%
COc1ccc(Cl)cc1NC(=O)CSc1nc2c([nH]c3ccccc32)c(=O)n1-c1ccccc1	·	·	2	1	·	·	·
COc1ccc(C(=O)N=C2SC3CS(=O)(=O)CC3N2Cc2ccccc2)cc1OC (stereo not given)	-5	15	25	0	-2	?	12%
Cc1[nH]c2ccccc2c1CN1CCN(c2ccccn2)CC1	-17	56*	-22	51*	3	-12%	6%
O=C(Nc1cccc(Br)c1)N1CCC(CN2CCCCCC2)CC1	·	·	-16	0	·	·	·
Cc1ccc(NC(=O)N(C2=NCC(C)S2)c2ccccc2)cc1 (stereo not given)	-8	·	·	·	2	·	·
O=C(CCSc1nc(-c2ccco2)cc(C(F)(F)F)n1)N1CCN(c2ccccn2)CC1	2	6	-17	52*	0	-7%	0%
Cn1c2ccccc2c2cnn(CC(=O)NCCCN3CCN(c4ccccc4F)CC3)c(=O)c21	-7	63*	-24	69*!	3	13%	26%
Cc1ccc2c(c1)c1c(c(=O)n(-c3ccccc3)c(=O)n1CC(=O)N1CCCC1)n2C	·	·	-6	0	·	·	·
COC(=O)[C@@H](CC(C)C)NS(=O)(=O)N(Cc1ccccc1)[C@@H](CC(C)C)C(=O)OC	-4	2	-3	-1	-3	-15%	-3%
O=C(O)c1ccccc1NC(=O)N1c2ccccc2Sc2ccccc21	·	·	-6	-1	·	·	·
CC(=O)N1CCCc2cc(S(=O)(=O)N(C)CC(=O)Nc3ccc(F)c(Cl)c3)ccc21	·	·	·	-1	·	·	·
O=C(Nc1nnc(S(=O)(=O)N2CCOCC2)s1)c1ccccc1Cl	-4	-2	-14	52*!	2	-6%	-3%
O=C(NCCCN1CCN(c2cccc(Cl)c2)CC1)c1nc(-c2ccncc2)no1	-15	82*	-36	69*	9	4%	21%
Cc1ccc(C(=O)NNC(=O)c2csc(N3CCOCC3)n2)o1	-16	17	-4	0	-3	·	·
Cc1ccc(C(=O)N2CCCC(CCC(=O)N3CCN(c4ccccn4)CC3)C2)cc1C (stereo not given)	-5	1	5	2	-3	·	·
CC(=O)Nc1ccc(C(=O)Nc2cc(C(F)(F)F)ccc2-n2cnc3ccccc32)cc1	-2	7	2	1	3	-5%	-2%
COc1ccc(OC)c(CNC(=O)Cn2ncc3c([nH]c4ccc(C)cc43)c2=O)c1	·	·	·	0	·	·	·
COc1ccc(OC)c(NC(=O)CCN2CCN(C/C=C/c3ccccc3)CC2)c1	-22	18	-28	49*	-4	-5%	9%
CC(C)c1ccc(OCC(O)CN2CCN(c3ccccc3)CC2)cc1 (stereo not given)	-8	78*	-26	54*	?	-4%	?
CC1CCN(S(=O)(=O)c2ccc3[nH]cc(C(=O)NCc4ccc(F)cc4)c(=O)c3c2)CC1	·	·	2	-1	·	·	·
COc1ccc(/C=C/c2nnc(NC(=O)CSc3ccc(C)cc3)s2)cc1	-2	·	·	·	-3	·	·
CCOC(=O)C1C(C(=O)OCC)C1(c1ccccc1)c1ccccc1 (stereo not given)	-11	-9	13	1	-1	·	·
COc1cccc(OC)c1OCC(O)CN1CCN(c2ccc(F)cc2)CC1 (stereo not given)	-25	73*	-31	56*	4	-10%	5%
Cc1cc(C)n2c(SCC(=O)N(C)C3CCS(=O)(=O)C3)nnc2n1 (stereo not given)	-23	28	-12	60*	-2	4%	6%
SMILES	D2 PAM-1	D2 antag	D2 PAM-2	D2 ag-1	D2 ag-2	D3 arrestin ag	D2 ag-3
COc1ccc2c(c1)CC(N1CCN(C)CC1)c1cc(OC)ccc1S2 (stereo not given)	-23	·	·	·	-6	·	·
O=C(c1ccco1)N1CCN(CC(O)COc2ccc(Br)cc2)CC1 (stereo not given)	-4	77*	-19	76*	5	?	?
CCc1cccc(NC(=O)c2ccc3c(=O)n4nc(Nc5ccccc5OC)sc4nc3c2)c1	·	·	-2	1	·	·	·
Cn1cc(C(=O)NCc2ccc(Cl)cc2)c(=O)c2cc(S(=O)(=O)N3CCCCCC3)ccc21	·	·	19	0	·	·	·
O=C(Cn1cc2c(n1)CCCC2)NCCCN1CCN(c2ccccc2F)CC1	-8	76*	-30	18	-1	-6%	3%
CCCCN(C)CCNC(=O)c1ccc2c(c1)NC(=O)C(N1CCCCC1)S2 (stereo not given)	-42	73*	-21	50*	-1	?	15%
Cc1ccc(Nc2c(-c3ccc(C)o3)nc3ncccn23)cc1	5	-7	13	1	8	·	·
Cn1c(SCC(=O)c2ccc3c(c2)NC(=O)CO3)nc2ccccc21	-5	-13	3	2	5	·	·
Nc1nonc1-n1nnc(C(=O)N/N=C/c2ccc(F)cc2)c1-c1ccc2c(c1)OCO2	-3	·	·	·	-5	3%	-3%
Cc1ccc(C2Nc3ccccc3-n3c(-c4ccccc4)c4c(=O)n(C)c(=O)n(C)c4c32)o1 (stereo not given)	·	·	2	1	·	·	·
O=C(NNS(=O)(=O)c1ccccc1[N+](=O)[O-])c1cccc(Cl)c1	9	-23	-19	51*	-1	-4%	1%
COc1cccc(-n2c(N)cc(=O)nc2SCC(=O)N2CCN(c3ccccc3)CC2)c1	-6	9	-9	21	-2	-5%	6%
CCCn1c(SCC(=O)c2ccc3c(c2)NC(=O)CO3)nc2ccccc21	-1	2	-7	5	0	-2%	5%
CN(CCNC(=O)c1ccc(CS(=O)(=O)c2ccc(Br)cc2)o1)CCc1ccccc1	-13	24	-25	53*	-2	-21%	14%
COc1ccccc1N1CCN(CCCNC(=O)Cn2ncc3c([nH]c4ccccc43)c2=O)CC1	-34	90*	-26	27	-5	-24%	7%
O=C(CSc1ncnc2c1nnn2-c1ccc(F)cc1)NCC1CCCO1 (stereo not given)	-7	1	7	0	-3	·	·
CCN(CC)c1ccc2cc(C(N)=O)c(=N)oc2c1	2	-10	2	44*	-2	-6%	2%
NCCCn1cnc2ccccc21	-1	3	·	1	-5	-2%	1%
O=C(/C=C/c1cccc(C(F)(F)F)c1)NNC(=O)c1ccncc1	-69	5	-6	0	-5	-11%	-7%
CCOc1ccccc1C(=O)Nc1cc(-c2nc3cccnc3s2)ccc1C	·	·	11	0	·	·	·
